Only some compounds are listed: those with a hit (about 4.9% of all), similar ones and a draw of the others.
HSF-1 act: increases HSF-1 driven luciferase reporter signal; actives 1.7% (n = 300,000); NIH3T3-HGL HSF-1 luciferase reporter, MG132, 8 h; 100% = twice DMSO control signal; activation, % at 9 µM;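 active means mean replicate activation of at least 50% with a set share of replicates each reaching 50%; inconclusive means only one of those two conditions met; inactive means mean below 50% and too few replicates reaching it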;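 further: 0% = median of the neutral control wells and 100% = twice that signal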
HSF1 inhib: HSF1 inhibition; NIH3T3-HGL HSE-luciferase, MG132-induced, luminescence 8 h; active compounds read low; actives 0.77% (n = 300,000); activity change, negative = inhibition, % at 7.5 µM (by protocol);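 active means more than half of replicate wells show activity change below -50%, luminescence cut by over half; inconclusive means some wells, but at most half, below -50%; inactive means no replicate well below -50%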;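 further: luciferase reports HSF-1 transcriptional activity via heat shock element; 0% = median of DMSO wells and -100% = zero luminescence signal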
Platelet DG rel: platelet dense granule release activity | human platelet-rich plasma, SFLLRN dense granule ATP release, luminescence | inhibition, %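 (compounds screened at 7.5 µM in platelet-rich plasma)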 | actives 0.22% (n = 300,000);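 active means mean replicate score, as percent of positive control, at or above 50; inconclusive means mean below 50 but at least one replicate at or above 50; inactive means mean and every replicate below 50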
HSP90 inh: HSP90 refolding inhibition in rabbit reticulocyte lysate. inhibition, % at 5.6 µM. AID 1789. luciferase refolding luminescence, 3 h. actives 0.91% (n = 290,000);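 active means inhibition above the screen-wide mean plus 3 SD, computed separately per campaign, cut at about 16% in these data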;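 further: 0% = DMSO wells and 100% = 60 µM geldanamycin wells; inhibitors lower the luminescence because luciferase stays unfolded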
MPTP inh: blocks calcium-induced mitochondrial swelling. isolated mouse mitochondria, Ca2+ swelling absorbance, 30 min. inhibition, % at 10 µM. actives 1.4% (n = 360,000);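 active means inhibition of 50% or more, scaled per plate between neutral and stimulator controls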;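 further: 0% = DMSO wells given calcium and 100% = 1 mM EGTA wells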
dFosB act: mouse delta FosB homodimer activation; activation, % at 25 µM; purified delta FosB, TAMRA-CDK5 oligo fluorescence polarization; percent of positive-control signal above neutral wells; P13346; AID 493131; actives 0.99% (n = 340,000);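 active means mean activation above about 17%, with every replicate also reaching it, limit read from the data, passing the limit was not always enough; inconclusive means only one of the two conditions met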
Target sequence (P13346 whole entry, looked up): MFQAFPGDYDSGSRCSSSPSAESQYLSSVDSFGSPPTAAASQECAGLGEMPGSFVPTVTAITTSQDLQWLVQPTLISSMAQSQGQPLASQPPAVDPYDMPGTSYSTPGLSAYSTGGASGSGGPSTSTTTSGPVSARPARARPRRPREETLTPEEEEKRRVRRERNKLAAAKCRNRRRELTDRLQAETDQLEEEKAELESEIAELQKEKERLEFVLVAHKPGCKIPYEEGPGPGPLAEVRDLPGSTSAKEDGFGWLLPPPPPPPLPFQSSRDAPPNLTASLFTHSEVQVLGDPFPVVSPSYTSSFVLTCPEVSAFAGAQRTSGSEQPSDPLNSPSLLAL
MPTP counter: Rhodamine 123 counter-screen of mitochondrial pore hits | shares compounds with MPTP inh | isolated mitochondria, membrane potential, Rhodamine 123 fluorescence | inhibition, % at 10 µM | actives 78% (n = 5,000); in the data active means inhibition above about 22%;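 further: 0% = DMSO vehicle and 100% = positive control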
MPTP abs DR: dose response confirmation of mitochondrial permeability transition pore inhibitors; actives 58% (n = 780); isolated mitochondria swelling, absorbance; IC50, µM; shares compounds with MPTP inh; in the data active means IC50 below about 20 µM
MPTP counter DR: MPTP inhibitor counter-screen activity, dose response; IC50, µM; shares compounds with MPTP inh; isolated mitochondria counterscreen, fluorescence read-out; actives 49% (n = 780); in the data active means IC50 below about 80 µM
Starred values were filed as active, the others as inactive.

What do the screens show for `COC(=O)c1ccc(N2CCN(C)CC2)c(NC(=O)COc2ccccc2Cl)c1`?
HSF-1 act: 12; HSF1 inhib: 7; Platelet DG rel: -27; HSP90 inh: 0; MPTP inh: 0; dFosB act: -8

How did CN(C)c1ccc(N=Nc2ccc3ncccc3c2)cc1 do in these assays?
MPTP inh: 1; dFosB act: -18

Results for C[C@@H]1CN([C@@H](C)CO)S(=O)(=O)c2ccc(Br)cc2O[C@H]1CN(C)C(=O)Nc1ccc2c(c1)OCO2 ?
MPTP inh: -1

Results for COc1ccc(C)cc1Nc1n[n+](-c2ccccc2)c(-c2ccc(N(C)C)cc2)s1 ?
HSF-1 act: 16; HSF1 inhib: 17; Platelet DG rel: -1; HSP90 inh: -6; MPTP inh: 89*; dFosB act: 3; MPTP counter: 100*

How did CCOc1cc(C)c(S(=O)(=O)Nc2ccc3cn[nH]c3c2)cc1C do in these assays?
HSF-1 act: 10; HSF1 inhib: -3; Platelet DG rel: -5; HSP90 inh: 2; MPTP inh: 72*; dFosB act: -14; MPTP counter: 76*

How did CCOC(=O)c1c(NC(=O)CSc2nnc(C)c(=O)[nH]2)sc(C)c1-c1ccc(C)cc1 do in these assays?
HSF-1 act: -13; HSF1 inhib: 2; Platelet DG rel: 1; HSP90 inh: -2; MPTP inh: 70*; dFosB act: -24; MPTP counter: 62*

How did O=C(Nc1nnc(SCc2ccccc2)s1)c1cccc([N+](=O)[O-])c1 do in these assays?
HSF-1 act: -3; HSF1 inhib: 5; Platelet DG rel: 3; HSP90 inh: 2; MPTP inh: 71*; dFosB act: 2; MPTP counter: 83*

Results for O=C(NNc1nc2ccccc2s1)Nc1ccc(Cl)c(Cl)c1 ?
HSF-1 act: -16; HSF1 inhib: -10; Platelet DG rel: -2; HSP90 inh: 10; MPTP inh: 74*; dFosB act: 13; MPTP counter: 75*

How did CC1CC1C(=O)N1CCN(S(=O)(=O)c2cc(C(F)(F)F)cc(C(F)(F)F)c2)CC1 (stereo unspecified) do in these assays?
MPTP inh: 101*; dFosB act: -7; MPTP counter: 102*

Results for COc1ccc(-c2noc(CN(C)C(=O)CCCN3C(=O)[C@H]4CC=CC[C@H]4C3=O)n2)cc1 ?
MPTP inh: -2

Results for O=S(=O)(c1ccc(Cl)cc1)N1CCN(c2ncnc3sccc23)CC1 ?
MPTP inh: 70*; dFosB act: -8; MPTP counter: 94*

What do the screens show for `CC1(C(=O)NS(=O)(=O)c2ccc(C#N)cc2)CCN1C(=O)Cc1ccccc1Cl` (stereo unspecified)?
MPTP inh: 0

What do the screens show for `O=C(Nc1cc(-c2ccccc2)nn1C1CCCCC1)c1ccc(Cl)cc1`?
MPTP inh: 64*; dFosB act: 1; MPTP counter: 97*

Results for COc1ccc(CNC(=O)c2c(O)c3cccc4c3n(c2=O)CCC4)cc1OC ?
HSF-1 act: -8; HSF1 inhib: -7; Platelet DG rel: 0; HSP90 inh: -1; MPTP inh: -8; dFosB act: -4

What do the screens show for `O=C(Cc1ccc(S(=O)(=O)N2CCCCC2)s1)Nc1ccc(F)c(F)c1`?
HSF-1 act: 1; HSF1 inhib: -1; Platelet DG rel: -25; HSP90 inh: -1; MPTP inh: 67*; dFosB act: -3; MPTP counter: 83*

Results for CC(=O)c1ccc(NC(=S)NCc2ccc(Cl)cc2Cl)cc1 ?
HSF-1 act: -4; HSF1 inhib: -4; Platelet DG rel: -3; HSP90 inh: 1; MPTP inh: 95*; dFosB act: -2; MPTP counter: 94*

What do the screens show for `CCc1ccc(S(=O)(=O)/N=C2\C=C(NS(=O)(=O)c3ccccc3)C(=O)c3ccccc32)cc1`?
HSF-1 act: 12; HSF1 inhib: 3; Platelet DG rel: -7; HSP90 inh: 2; MPTP inh: 13; dFosB act: -2

How did COC(=O)c1c(NC(=O)/C=C/c2ccco2)sc2c1CCC2 do in these assays?
HSF-1 act: 34; HSF1 inhib: 5; Platelet DG rel: -10; HSP90 inh: -2; MPTP inh: 0; dFosB act: -4

Results for CS(=O)(=O)N(CC(=O)Nc1cccc([N+](=O)[O-])c1)c1ccccc1 ?
HSF-1 act: 16; HSF1 inhib: 1; Platelet DG rel: 8; HSP90 inh: -3; MPTP inh: -2; dFosB act: -5

Results for COc1cccc(C(=O)Nc2nnc(-c3ccc(F)cc3)o2)c1 ?
HSF-1 act: -2; HSF1 inhib: -4; Platelet DG rel: 12; MPTP inh: -4; dFosB act: 2

Results for COc1ccc(OCC(O)CNC(C)c2ccccc2)cc1 (stereo unspecified) ?
HSF-1 act: -16; HSF1 inhib: -3; Platelet DG rel: 9; HSP90 inh: 0; MPTP inh: 0; dFosB act: -3

Results for O=C(CSc1ccccc1)Nc1ccc2c(c1)OCCO2 ?
HSF-1 act: 38; HSF1 inhib: 26; Platelet DG rel: -10; HSP90 inh: 8; MPTP inh: -1; dFosB act: -10

What do the screens show for `Cc1ccc(-n2nnnc2SCC(=O)NC(=O)Nc2ccc3c(c2)OCCO3)cc1`?
HSF-1 act: 24; HSF1 inhib: 3; Platelet DG rel: 0; HSP90 inh: 0; MPTP inh: 4; dFosB act: inconclusive

How did CC(NC(=O)COC(=O)c1cc(S(=O)(=O)N2CCOCC2)ccc1F)c1ccccc1 (stereo unspecified) do in these assays?
MPTP inh: 0; dFosB act: 4

What do the screens show for `C#CCOCCOCCOCCNc1nc(N2CCN(C(=O)C([C@@H](C)O)n3cc([C@@H](N)CCCCN)nn3)CC2)nc(N2CCN(C(=O)C([C@@H](C)O)n3cc([C@@H](N)CCCCN)nn3)CC2)n1` (stereo partly specified)?
MPTP inh: -1; dFosB act: -9
